Test results: PubChem BioAssay (NCI)
About 83,000 compounds went through this panel and 20% of them were active in at least one assay; those are over-represented in the sample as a whole.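 Compound tested at a single concentration for 48 hours in 96-well plates; a percent growth value below 10 was scored as active.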 Unmarked numbers belong to inactive results. Active and inactive are the calls of the source.

Legend:
Assay in all cases: NCI-60 one-dose screen, 48 h (100 = growth as untreated, 0 = no growth, -100 = all killed)
Conditions in all cases: 10 µM unless noted
NCI/ADR-RES ovarian = test system: NCI/ADR-RES ovarian
T-47D breast = test system: T-47D breast
BT-549 breast = test system: BT-549 breast
MDA-MB-435 melanoma = test system: MDA-MB-435 melanoma
SW-620 colon = test system: SW-620 colon
MCF7 breast = test system: MCF7 breast
HCT-116 colon = test system: HCT-116 colon
HCC-2998 colon = test system: HCC-2998 colon
KM12 colon = test system: KM12 colon

Structure (SMILES): C#C[C@]1(OC(=O)CCCCCC)CC[C@H]2[C@@H]3CCC4=CC(=O)CC[C@@H]4[C@H]3CC[C@@]21C
- growth (NCI/ADR-RES ovarian): 40.3%
- growth (T-47D breast): 37.8%
- growth (BT-549 breast): 34.1%
- growth (MDA-MB-435 melanoma): 18.3%
- growth (SW-620 colon): 28.1%
- growth (MCF7 breast): 76%
- growth (HCT-116 colon): 12%
- growth (HCC-2998 colon): 49.9%
- growth (KM12 colon): 29.2%

Structure (SMILES): CC(C)CCC1(CCCl)C(=O)NC(=O)NC1=O
- growth (NCI/ADR-RES ovarian): 102%
- growth (T-47D breast): 105%
- growth (BT-549 breast): 102%
- growth (MDA-MB-435 melanoma): 97%
- growth (SW-620 colon): 98.9%
- growth (MCF7 breast): 96.4%
- growth (HCT-116 colon): 100%
- growth (HCC-2998 colon): 107%
- growth (KM12 colon): 108%

Structure (SMILES): CC1=C(CCCNS(C)(=O)=O)C2=C(C)C3(CC3)[C@@](C)(O)C(=O)C2=C1
- growth (NCI/ADR-RES ovarian): -5.49% (active)
- growth (T-47D breast): -11.2% (active)
- growth (BT-549 breast): -31% (active)
- growth (MDA-MB-435 melanoma): 11.7%
- growth (SW-620 colon): 83.3%
- growth (MCF7 breast): 20.7%
- growth (HCT-116 colon): 1.02% (active)
- growth (HCC-2998 colon): -43.3% (active)
- growth (KM12 colon): 62.4%

Structure (SMILES): C[C@@H]1C[C@@]2(C)[C@@H](CC[C@@H]3[C@@H]2CC[C@]2(C)C(=O)CC[C@@H]32)CC1=O
- growth (NCI/ADR-RES ovarian): 102%
- growth (T-47D breast): 98.9%
- growth (BT-549 breast): 112%
- growth (MDA-MB-435 melanoma): 90%
- growth (SW-620 colon): 99.7%
- growth (MCF7 breast): 99.9%
- growth (HCT-116 colon): 69.3%
- growth (HCC-2998 colon): 109%
- growth (KM12 colon): 115%
